Consider eleven compounds from ChEMBL document CHEMBL5724796, “Tm Shift (DSF) assay results for EUbOPEN Chemogenomics Library” (2024).

Holding throughout (settings): Compound concentration 20.0 uM
The target of test [1] is Tyrosine-protein kinase ABL1 (Homo sapiens) (UniProt P00519).
In test [2] the target is Bromodomain-containing protein 4 (Homo sapiens) (UniProt O60885).
Test [3] addresses Cyclin-dependent kinase 2 (Homo sapiens) (UniProt P24941).
The target of test [4] is Casein kinase I isoform delta (Homo sapiens) (UniProt P48730).
Sequence of Casein kinase I isoform delta (Homo sapiens) (P48730 whole entry, looked up, canonical isoform): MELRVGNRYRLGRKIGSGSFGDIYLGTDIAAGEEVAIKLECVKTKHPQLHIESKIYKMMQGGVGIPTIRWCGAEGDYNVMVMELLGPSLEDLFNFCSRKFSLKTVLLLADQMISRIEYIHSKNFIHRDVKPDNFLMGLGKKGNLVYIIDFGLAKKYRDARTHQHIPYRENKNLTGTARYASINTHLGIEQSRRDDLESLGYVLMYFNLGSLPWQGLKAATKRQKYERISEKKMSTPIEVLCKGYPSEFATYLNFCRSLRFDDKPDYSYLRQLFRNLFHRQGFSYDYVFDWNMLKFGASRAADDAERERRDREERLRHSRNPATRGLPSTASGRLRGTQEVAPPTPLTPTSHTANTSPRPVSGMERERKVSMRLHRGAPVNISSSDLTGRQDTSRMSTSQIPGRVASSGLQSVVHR
Test [5] has as its target Glycogen synthase kinase-3 beta (Homo sapiens) (UniProt P49841).
Test [6] has as its target Mitogen-activated protein kinase 1 (Homo sapiens) (UniProt P28482).
Test [7] has as its target T1, Aurora kinase A (Homo sapiens) (UniProt O14965).
T1 sequence (whole entry): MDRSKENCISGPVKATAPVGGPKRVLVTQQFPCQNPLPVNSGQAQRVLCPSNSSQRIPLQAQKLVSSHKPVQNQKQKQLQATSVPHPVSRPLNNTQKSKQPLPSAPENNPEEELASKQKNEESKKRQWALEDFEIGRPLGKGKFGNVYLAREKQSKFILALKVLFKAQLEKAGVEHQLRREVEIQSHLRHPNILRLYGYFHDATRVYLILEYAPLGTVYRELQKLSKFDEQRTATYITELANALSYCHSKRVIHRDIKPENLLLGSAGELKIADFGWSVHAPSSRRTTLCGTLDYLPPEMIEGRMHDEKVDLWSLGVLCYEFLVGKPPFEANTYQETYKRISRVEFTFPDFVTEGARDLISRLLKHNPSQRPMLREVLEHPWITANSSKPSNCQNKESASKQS

Test [8] concerns the target T2, Transcription intermediary factor 1-alpha (Homo sapiens) (UniProt O15164).
T2 sequence (whole entry): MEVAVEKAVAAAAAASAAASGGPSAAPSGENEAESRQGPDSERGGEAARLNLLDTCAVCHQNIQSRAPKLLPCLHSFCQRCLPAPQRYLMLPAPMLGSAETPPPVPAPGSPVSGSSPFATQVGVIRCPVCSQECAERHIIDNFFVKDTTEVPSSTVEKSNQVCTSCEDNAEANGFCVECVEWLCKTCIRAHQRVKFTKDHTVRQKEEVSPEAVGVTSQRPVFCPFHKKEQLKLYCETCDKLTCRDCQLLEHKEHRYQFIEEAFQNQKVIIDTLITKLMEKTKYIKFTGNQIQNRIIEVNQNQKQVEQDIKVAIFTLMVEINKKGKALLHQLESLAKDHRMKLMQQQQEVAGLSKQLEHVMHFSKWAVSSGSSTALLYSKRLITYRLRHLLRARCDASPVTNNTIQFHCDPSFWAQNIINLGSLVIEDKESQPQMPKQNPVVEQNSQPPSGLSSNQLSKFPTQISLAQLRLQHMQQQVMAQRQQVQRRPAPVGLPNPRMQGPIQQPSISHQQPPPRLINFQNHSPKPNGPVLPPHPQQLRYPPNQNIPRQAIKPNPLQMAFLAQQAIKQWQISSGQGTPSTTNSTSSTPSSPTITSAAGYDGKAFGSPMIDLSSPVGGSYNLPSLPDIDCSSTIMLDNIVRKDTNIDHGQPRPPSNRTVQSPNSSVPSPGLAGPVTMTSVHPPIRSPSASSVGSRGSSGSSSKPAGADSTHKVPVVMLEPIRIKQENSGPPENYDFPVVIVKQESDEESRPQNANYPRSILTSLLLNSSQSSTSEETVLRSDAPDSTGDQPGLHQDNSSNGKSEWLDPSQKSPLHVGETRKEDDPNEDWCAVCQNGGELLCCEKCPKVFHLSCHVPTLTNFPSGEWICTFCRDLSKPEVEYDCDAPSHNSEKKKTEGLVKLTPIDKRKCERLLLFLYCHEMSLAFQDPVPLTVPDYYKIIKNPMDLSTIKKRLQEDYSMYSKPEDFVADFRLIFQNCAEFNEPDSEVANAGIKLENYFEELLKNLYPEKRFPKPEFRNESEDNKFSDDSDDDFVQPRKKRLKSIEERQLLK

In general, ΔTm refers to the change in melting temperature against a reference sample.

Sequence of Mitogen-activated protein kinase 1 (Homo sapiens) (P28482 whole entry): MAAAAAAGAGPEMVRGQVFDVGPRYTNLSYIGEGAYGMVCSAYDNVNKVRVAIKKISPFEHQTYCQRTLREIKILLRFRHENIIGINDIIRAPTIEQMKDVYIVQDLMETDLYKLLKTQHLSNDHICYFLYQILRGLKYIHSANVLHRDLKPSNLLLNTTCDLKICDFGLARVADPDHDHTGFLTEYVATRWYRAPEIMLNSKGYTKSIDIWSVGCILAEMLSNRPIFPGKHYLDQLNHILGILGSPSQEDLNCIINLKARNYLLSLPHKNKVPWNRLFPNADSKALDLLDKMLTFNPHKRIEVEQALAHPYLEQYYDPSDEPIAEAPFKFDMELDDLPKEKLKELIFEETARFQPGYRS
Sequence of Tyrosine-protein kinase ABL1 (Homo sapiens) (P00519 whole entry): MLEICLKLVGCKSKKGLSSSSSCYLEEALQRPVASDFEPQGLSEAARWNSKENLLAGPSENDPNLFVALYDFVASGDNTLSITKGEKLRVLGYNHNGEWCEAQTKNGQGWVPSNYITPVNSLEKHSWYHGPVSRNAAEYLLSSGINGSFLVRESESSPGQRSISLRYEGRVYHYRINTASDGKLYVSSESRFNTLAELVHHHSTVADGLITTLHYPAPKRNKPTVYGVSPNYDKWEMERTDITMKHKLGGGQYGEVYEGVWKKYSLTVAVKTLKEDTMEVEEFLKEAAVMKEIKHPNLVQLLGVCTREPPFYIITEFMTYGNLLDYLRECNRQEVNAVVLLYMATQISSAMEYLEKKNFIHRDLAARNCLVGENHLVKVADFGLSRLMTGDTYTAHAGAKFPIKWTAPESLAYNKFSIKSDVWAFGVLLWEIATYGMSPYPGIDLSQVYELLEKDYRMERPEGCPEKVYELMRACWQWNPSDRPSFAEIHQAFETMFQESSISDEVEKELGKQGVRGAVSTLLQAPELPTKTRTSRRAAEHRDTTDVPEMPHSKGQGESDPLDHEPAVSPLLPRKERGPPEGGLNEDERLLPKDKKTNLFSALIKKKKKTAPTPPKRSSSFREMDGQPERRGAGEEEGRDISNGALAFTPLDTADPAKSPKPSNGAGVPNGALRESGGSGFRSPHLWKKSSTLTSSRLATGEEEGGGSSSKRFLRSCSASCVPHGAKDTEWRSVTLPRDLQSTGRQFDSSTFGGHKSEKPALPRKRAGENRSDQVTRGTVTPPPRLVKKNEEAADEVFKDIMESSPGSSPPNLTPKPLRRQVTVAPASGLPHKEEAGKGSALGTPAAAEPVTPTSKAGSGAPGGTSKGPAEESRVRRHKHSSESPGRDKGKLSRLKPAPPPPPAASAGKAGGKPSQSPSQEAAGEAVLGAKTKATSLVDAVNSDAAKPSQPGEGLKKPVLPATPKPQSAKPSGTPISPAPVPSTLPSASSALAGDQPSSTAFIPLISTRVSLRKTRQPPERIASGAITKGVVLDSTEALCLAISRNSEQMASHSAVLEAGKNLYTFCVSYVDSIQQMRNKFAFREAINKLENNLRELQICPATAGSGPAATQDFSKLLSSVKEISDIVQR
Sequence of Glycogen synthase kinase-3 beta (Homo sapiens) (P49841 whole entry, looked up): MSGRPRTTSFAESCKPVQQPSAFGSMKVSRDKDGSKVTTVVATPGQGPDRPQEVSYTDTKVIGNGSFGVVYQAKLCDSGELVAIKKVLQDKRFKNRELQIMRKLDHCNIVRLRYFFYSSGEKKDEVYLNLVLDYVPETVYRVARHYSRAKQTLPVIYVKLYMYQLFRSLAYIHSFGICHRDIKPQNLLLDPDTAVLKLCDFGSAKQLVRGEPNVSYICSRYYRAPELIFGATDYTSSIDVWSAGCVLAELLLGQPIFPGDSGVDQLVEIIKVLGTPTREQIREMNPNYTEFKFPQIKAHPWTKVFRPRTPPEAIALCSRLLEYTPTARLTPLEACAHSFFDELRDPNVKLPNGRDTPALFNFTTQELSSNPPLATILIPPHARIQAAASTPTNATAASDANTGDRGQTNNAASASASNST

In the case of `COc1c(CN)cc(CN)cc1OCCCN1Cc2ccccc2C1`, the ΔTm in test [1] is 0.19 °C; in test [2] it was -1.72 °C; in test [3], -0.14 °C; in test [4] it was -0.24 °C; in test [5], -0.15 °C; in test [6] it was 0.22 °C. The ΔTm is -2.26 °C in test [7] and 0.95 °C in test [8].
For `CCOCC1(COCC)CCC(c2n[nH]cc2CN(C)CCNC)CC1`, the ΔTm in test [1] was 0.58 °C; in test [2], -1.39 °C; in test [3], -0.06 °C; in test [4], 0.56 °C; in test [5], -1.08 °C; in test [6] it was 0.33 °C. The ΔTm in test [7] is -0.08 °C; in test [8] it was -1.29 °C.
Consider `O=C(Nc1ccc2[nH]nc(-c3ccncc3)c2c1)[C@@H]1CCN(CC(=O)N2CCN(c3ccc(-c4ncccn4)cc3)CC2)C1`, for which the ΔTm in test [1] is 1.95 °C; in test [2], -1.51 °C; in test [3], 0.12 °C; in test [4] it was 1.66 °C; in test [5] it was 1.44 °C; in test [6], 13.1 °C. Besides, the results for the ΔTm in test [7] and in test [8] were 3.82 °C and -0.46 °C, respectively.
Take `Cc1ncsc1-c1ccc(CNC(=O)[C@@H]2C[C@@H](O)CN2C(=O)[C@@H](NC(=O)COCCOCCOCCNC(=O)C[C@@H]2N=C(c3ccc(Cl)cc3)c3c(sc(C)c3C)-n3c(C)nnc32)C(C)(C)C)cc1`: the ΔTm in test [1] is 0.3 °C; in test [2], 10 °C; in test [3], -1.76 °C; in test [4], 0.94 °C; in test [5], 0 °C; in test [6], 0 °C. Moreover, the ΔTm in test [7] and in test [8] was 0 °C in each case.
On to `CCCOc1ccc(NC(=O)CN2CCN(C)CC2)cc1-c1nc(CC)c(CC)c(=O)[nH]1`, for which the ΔTm in test [1] is 0.61 °C; in test [2] it was -1.93 °C; in test [3] it was 0.23 °C; in test [4], -0.21 °C; in test [5] it was -0.28 °C; in test [6], 0.66 °C. Also, the figures for the ΔTm in test [7] and in test [8] were -2.39 °C and -1 °C, respectively.
`COc1ccc(C(=O)C2CCN(CC(=O)N(Cc3nc4c(c(=O)[nH]3)COCC4)CC3CC3)CC2)cc1`: the ΔTm is 0.52 °C in test [1]; -1.61 °C in test [2]; 0.34 °C in test [3]; -0.4 °C in test [4]; -0.12 °C in test [5]; 0.46 °C in test [6]. Moreover, the figures for the ΔTm in test [7] and in test [8] were -1.35 °C and 0.91 °C, respectively.
With `CC(C)(C)OC(=O)NCCCCCN(CCc1ccccc1)C(=O)n1cc(-c2ccc(OC(F)(F)F)cc2)nn1`, the ΔTm is -0.13 °C in test [1]; -3.63 °C in test [2]; 0.01 °C in test [3]; -1.51 °C in test [4]; -2.3 °C in test [5]; 0.71 °C in test [6]. The ΔTm was -2.16 °C in test [7] and 0.4 °C in test [8].
As for `COc1cc2c(cc1-c1c(C)noc1C)[nH]c1nc(C)nc(Nc3cc(C4CC4)nn3C)c12`, the ΔTm in test [1] was 0.79 °C; in test [2], 14.9 °C; in test [3], -0.63 °C; in test [4] it was -0.39 °C; in test [5], 0.26 °C; in test [6] it was 0.59 °C. Besides, the ΔTm was -0.72 °C in test [7] and 0.66 °C in test [8].
For the compound `Cn1nc(C(C)(C)C)cc1C(=O)NC(Cc1cccc(Cl)c1)C(=O)NCC#N` (stereo not drawn), the ΔTm was 0.37 °C in test [1]; -2.22 °C in test [2]; 0.71 °C in test [3]; 0.04 °C in test [4]; 0.23 °C in test [5]; 0.2 °C in test [6]. For the same compound, the results for the shift in melting temperature (ΔTm) in test [7] and in test [8] were -1.33 °C and 0.74 °C, respectively.
With `O=C(C1CC1)N1CCN(Cn2sc3ccccc3c2=O)CC1`, the ΔTm is -7.31 °C in test [1]; -4.76 °C in test [2]; -3.3 °C in test [3]; -0.26 °C in test [4]; 0 °C in test [5]; -4.19 °C in test [6]. In addition, the values for the ΔTm in test [7] and in test [8] were -1.92 °C and 0 °C, respectively.
Take `Cc1noc(C)c1-c1cc(Cl)c(Nc2ccccc2C(=O)O)c(Cl)c1`: the ΔTm was 0.49 °C in test [1]; 2.54 °C in test [2]; -0.13 °C in test [3]; -0.64 °C in test [4]; -0.39 °C in test [5]; 0.1 °C in test [6]. For the same compound, the values for the ΔTm in test [7] and in test [8] were -2.08 °C and -1.42 °C, respectively.
